# Measured values taken from PubChem BioAssay (NCATS).
# “And” between values parts separate entries of the source, which are not always exact repeats. Equal values may be shown once. Records with an inconclusive call do not appear. A call without a number means that no potency is given here. Values without a mark were called inactive. The source made the active and inactive calls. Calls follow the shape of the dose curve; as a rule, active = well fitted curve in the direction sought with a large enough effect; inconclusive = small, poorly fitted or top-dose-only effect, or another doubt; inactive = no such curve, though single readings can be large; an effect the other way counts as inactive or inconclusive. Where a SMILES comes first, the peptide text is derived from it. Peptide text beside a SMILES is read from it. [ ]: non-standard residue; d: D form. The star is where a group is joined. Sta = CC(C)C[C@H](N)[C@@H](O)CC(=O)O; Isovaleryl = CC(C)CC(=O)*
# How the values were obtained:
# [1] = biological target: Cytochrome P450 3A7 (Homo sapiens) (UniProt P24462); test: Cytochrome P450 family 3 subfamily A member 7 (CYP3A7) small molecule antagonists: luciferase biochemical qHTS assay (AID 1963596); conditions: P450-Glo CYP3A7 enzyme luminescence, 1 h; series mostly up to 57.4 µM; also: nearly all actives have a fitted effect of over 40% in size
# Method in brief: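 Biochemical CYP3A7 activity measured with P450-Glo system: luciferin formed from proluciferin substrate in NADPH-driven reaction (1 h, room temperature) after 10 min compound preincubation. Signal in relative luminescence units.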
# [2] = Viability qHTS for spleen associated tyrosine kinase inhibitor (SYKi) naive MV4-11 cells (AID 1963823); conditions: MV4-11 AML viability, CellTiter-Glo luminescence, 72 h; series mostly up to 45 µM; also: nearly all actives have a fitted effect of over 40% in size
# Method in brief: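 Cells: MV4-11, SYK inhibitor naive, 500 per well. Treatment: library compounds, 72 hr, 37 C, 5% CO2. Read-out: CellTiter-Glo luminescence after 10 min RT.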
# [3] = Viability qHTS for spleen associated tyrosine kinase inhibitor (SYKi) drug resistant MV4-11 cells (AID 1963824); conditions: SYKi-resistant MV4-11 viability, CellTiter-Glo, 72 h; series mostly up to 45 µM; also: nearly all actives have a fitted effect of over 35% in size
# Method in brief: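 SYK inhibitor-resistant MV4-11 AML cells, 500 per well, added to predispensed compounds and incubated 72 hr at 37 C, 5% CO2. Viability measured by CellTiter-Glo luminescence after 10 min at room temperature.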
# [4] = Quantitative highthroughput screen to assess conditional lethalithy of NOMO1 cells grown in RPMI1640 with untreated serum (RPMI+s) (AID 1963876); conditions: NOMO1 AML cells in RPMI+serum, CellTiter-Glo viability, 48 h; series mostly up to 45.8 µM; also: nearly all actives have a fitted effect of over 35% in size
# Method in brief: (§1)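 Each medium arm—HPLM with 10% dialyzed FBS, or RPMI1640 with 5 mM glucose and 10% untreated or dialyzed FBS—was screened against an 11-point, 3-fold compound titration for 48 h at 37 °C, with CellTiter-Glo luminescence as endpoint.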
# [5] = Quantitative highthroughput screen to assess conditional lethalithy of NOMO1 cells grown in RPMI1640 with dialyzed fetal bovine serum (RPMI+ds) (AID 1963877); conditions: NOMO1 in RPMI+dialyzed FBS viability, ATP luminescence, 48 h; series mostly up to 45.8 µM; also: nearly all actives have a fitted effect of over 30% in size
# Method in brief: as §1
# [6] = Quantitative highthroughput screen to assess conditional lethalithy of NOMO1 cells grown in Human Plasma-Like Medium with dialyzed fetal bovine serum (HPLM+ds) (AID 1963878); conditions: NOMO1 AML cells in HPLM+ds, CellTiter-Glo viability, 48 h; series mostly up to 45.8 µM; also: nearly all actives have a fitted effect of over 35% in size
# Method in brief: as §1
# [7] = Quantitative highthroughput screen to assess conditional lethalithy of P12 Ichikawa cells grown in Human Plasma-Like Medium with dialyzed fetal bovine serum (HPLM+ds) (AID 1963879); conditions: ATP luminescence, 48 h; Potency: viability; series mostly up to 45.8 µM; also: nearly all actives have a fitted effect of over 35% in size
# Method in brief: as §1
# [8] = Quantitative highthroughput screen to assess conditional lethalithy of P12 Ichikawa cells grown in RPMI1640 with dialyzed fetal bovine serum (RPMI+ds) (AID 1963880); conditions: ATP luminescence, 48 h; Potency: P12-Ichikawa viability; series mostly up to 45.8 µM; also: nearly all actives have a fitted effect of over 35% in size
# Method in brief: as §1
# [9] = Quantitative highthroughput screen to assess conditional lethalithy of SEM cells grown in RPMI1640 with unreated serum (RPMI+s) (AID 1963883); conditions: SEM B-ALL cells, CellTiter-Glo viability, 48 h; series mostly up to 45.8 µM; also: nearly all actives have a fitted effect of over 35% in size
# Method in brief: as §1
# [10] = Cellular viability qHTS for adrenocortical cancer (ACC) cell line SW-13 (AID 1963989); conditions: SW-13 ACC cells viability, CellTiter-Glo, 48 h; activity (max response): active compounds read low; also: nearly all actives have a fitted effect of over 65% in size;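 as to activity (max response): cells grown in serum-free medium with ITS supplement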
# Method in brief: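 Luminescent ATP read-out (CellTiter-Glo, 20 min at room temperature) measured metabolically competent SW-13 cells after 48 h compound treatment. Final concentrations spanned up to 46 uM; bortezomib served as positive control.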
# [11] = Cellular viability qHTS for adrenocortical cancer (ACC) cell line NCI-H295R (AID 1963990); conditions: CellTiter-Glo ATP luminescence, 48 h; series mostly up to 46.1 µM; also: nearly all actives have a fitted effect of over 60% in size
# Method in brief: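 IC50 and maximal efficacy derive from four-parameter logistic modelling of titration curves, with reads scaled between DMSO-only wells (0%) and doxorubicin hydrochloride (100% inhibition). Compounds spanned up to 46 uM over 48 h.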
# [12] = Quantitative highthroughput screen to assess conditional lethalithy of P12 Ichikawa cells grown in RPMI1640 with untreated serum (RPMI+s) (AID 1963881); conditions: ATP luminescence, 48 h; Potency: viability; series mostly up to 45.8 µM; also: nearly all actives have a fitted effect of over 35% in size
# Method in brief: as §1
# [13] = Quantitative highthroughput screen to assess conditional lethalithy of SEM cells grown in Human Plasma-Like Medium with dialyzed fetal bovine serum (HPLM+ds) (AID 1963882); conditions: SEM B-ALL cells in HPLM+ds, CellTiter-Glo viability, 48 h; series mostly up to 45.8 µM; also: nearly all actives have a fitted effect of over 35% in size
# Method in brief: as §1
# [14] = Quantitative highthroughput screen to assess conditional lethalithy of SEM cells grown in RPMI1640 with dialyzed fetal bovine serum (RPMI+ds) (AID 1963884); conditions: SEM B-ALL cells, RPMI+dialyzed FBS, CellTiter-Glo viability, 48 h; series mostly up to 45.8 µM; also: nearly all actives have a fitted effect of over 35% in size
# Method in brief: as §1
# Potency is read from the fitted curve at half-maximal effect.
# Chain of Cytochrome P450 3A7 (Homo sapiens) (P24462 whole entry, looked up): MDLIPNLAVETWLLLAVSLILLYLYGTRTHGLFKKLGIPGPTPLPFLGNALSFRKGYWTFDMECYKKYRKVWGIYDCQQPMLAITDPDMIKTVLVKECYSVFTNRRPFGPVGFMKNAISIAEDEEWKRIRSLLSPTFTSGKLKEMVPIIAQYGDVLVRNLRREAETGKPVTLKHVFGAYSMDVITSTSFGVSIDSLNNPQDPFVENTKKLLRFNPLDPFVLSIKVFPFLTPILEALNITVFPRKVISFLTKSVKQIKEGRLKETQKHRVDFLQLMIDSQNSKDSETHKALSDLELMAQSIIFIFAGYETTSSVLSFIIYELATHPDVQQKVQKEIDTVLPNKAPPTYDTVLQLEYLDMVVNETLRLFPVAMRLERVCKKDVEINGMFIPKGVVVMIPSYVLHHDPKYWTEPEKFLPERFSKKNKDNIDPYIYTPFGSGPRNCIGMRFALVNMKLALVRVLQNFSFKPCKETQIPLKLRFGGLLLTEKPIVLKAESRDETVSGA
Compound,Potency [1],Potency [2],Potency [3],Potency [4],Potency [5],Potency [6],Potency [7],Potency [8],Potency [9],activity (max response) [10],Potency [11],Potency [12],Potency [13],Potency [14],Potency [10]
CC(C)CC(=O)N[C@H](C(=O)N[C@H](C(=O)N[C@@H](CC(C)C)[C@@H](O)CC(=O)N[C@@H](C)C(=O)N[C@@H](CC(C)C)[C@@H](O)CC(=O)O)C(C)C)C(C)C (Isovaleryl-VV[Sta]A[Sta]-OH),inactive,inactive,inactive,inactive,inactive,inactive,inactive,inactive,26.4 µM (active),4.2% and -6.21%,inactive,–,–,–,–
CC(C)NCC(O)COc1ccc(COCCOC(C)C)cc1 (configuration not stated),inactive,inactive,inactive,inactive,inactive,inactive,inactive,inactive,inactive,0.903%,inactive,inactive,inactive,inactive,–
Nc1nc(N)nc(-c2cc(Cl)ccc2Cl)n1,inactive,inactive,inactive,inactive,inactive,inactive,inactive,inactive,–,2.1% and -6.28%,inactive,inactive,–,inactive,–
CCOCC(O)COc1ccc(NC(=O)CC[S+](C)C)cc1 (configuration not stated),inactive,inactive,inactive,inactive,inactive,inactive,inactive,inactive,inactive,–,inactive,inactive,inactive,inactive,–
Cc1cnc(NC(=O)C2=C(O)c3ccccc3S(=O)(=O)N2C)s1,inactive,inactive,inactive,inactive,inactive,inactive,inactive,–,inactive,12.3% [middle of 4 runs],inactive,inactive,inactive,inactive,–
COc1cc(Nc2c(C#N)cnc3cc(OCCCN4CCN(C)CC4)c(OC)cc23)c(Cl)cc1Cl,15.5 µM (active),944 nM (active) and 1.3 µM (active) and 1.18 µM (active),944 nM (active) and 1.16 µM (active) and 590 nM (active),7.43 µM (active),8.33 µM (active),3.72 µM (active),3.72 µM (active),5.26 µM (active),1.87 µM (active),–,4.61 µM (active) and 3.55 µM (active),4.69 µM (active),1.66 µM (active),2.35 µM (active),4.61 µM (active) and 2 µM (active)
NCCCCCC(=O)O,inactive,inactive,inactive,inactive,inactive,inactive,inactive,inactive,inactive,12.2% and -16.4%,inactive,inactive,–,–,–
Clc1cccc(Cl)c1NC1=NCCN1,inactive,inactive,inactive,inactive,inactive,inactive,inactive,inactive,–,13.1%,inactive,inactive,inactive,inactive,–
CC(C[N+](C)(C)C)OC(N)=O (configuration not stated),inactive,inactive,inactive,inactive,inactive,inactive,inactive,inactive,inactive,2.28% and -2.17%,inactive,inactive,inactive,inactive,–
O=P(O)(O)C(O)(Cc1cccnc1)P(=O)(O)O,inactive,inactive,inactive,inactive,inactive,inactive,inactive,inactive,–,11.3% and 10.6%,inactive,inactive,inactive,–,–
NC(=O)c1cccnc1,inactive,inactive,inactive,inactive,inactive,inactive,inactive,inactive,–,-8.19% and 2.22%,inactive,inactive,16.6 µM (active),–,–
CCC1(C)CC(=O)NC1=O (configuration not stated),inactive,inactive,inactive,inactive,inactive,inactive,inactive,inactive,inactive,14.5% and 4.04%,inactive,inactive,inactive,–,–
O=C(c1ccccc1)c1ccc2n1CCC2C(=O)O (configuration not stated),inactive,inactive,inactive,inactive,inactive,inactive,2.35 µM (active),4.18 µM (active),–,8.29% and -6.52%,inactive,3.72 µM (active),–,4.69 µM (active),–
COC(=O)[C@H](Cc1ccccc1)NC(=O)[C@@H](N)CC(=O)O (H-Asp-Phe-OMe),inactive,inactive,inactive,inactive,inactive,inactive,inactive,inactive,inactive,0.253% and -5.37%,inactive,inactive,inactive,inactive,–
CN(C)c1cc(NC(=O)CNC(C)(C)C)c(O)c2c1C[C@@H]1C[C@H]3[C@H](N(C)C)C(=O)C(C(N)=O)=C(O)[C@@]3(O)C(=O)C1=C2O,inactive,inactive,inactive,inactive,inactive,inactive,inactive,inactive,–,–,–,inactive,inactive,inactive,–
COc1ncnc(NS(=O)(=O)c2ccc(N)cc2)c1OC,inactive,inactive,inactive,4.69 µM (active),7.43 µM (active),2.35 µM (active),1.18 µM (active),1.18 µM (active),0.935 µM (active),-3.79% and 4.29%,inactive,1.66 µM (active),1.87 µM (active),–,–
Nc1nnc(-c2cccc(Cl)c2Cl)c(N)n1,inactive,inactive,inactive,inactive,inactive,inactive,inactive,inactive,inactive,1.68% and 0.0596%,inactive,–,–,–,–
O=C(NC(Cc1cc(=O)[nH]c2ccccc12)C(=O)O)c1ccc(Cl)cc1 (configuration not stated),inactive,inactive,inactive,inactive,inactive,inactive,inactive,inactive,–,7.09% and -3.01%,inactive,inactive,inactive,inactive,–
O=C(O)c1cc(=O)c2c(OCC(O)COc3cccc4oc(C(=O)O)cc(=O)c34)cccc2o1,inactive,inactive,inactive,inactive,inactive,inactive,inactive,inactive,inactive,10.3% and -0.0262%,inactive,inactive,inactive,inactive,–
Cc1coc2c1C(=O)C(=O)c1c-2ccc2c1CCCC2(C)C,inactive,1860 nM (active),1.86 µM (active),inactive,inactive,inactive,inactive,inactive,–,–,–,inactive,inactive,inactive,–
COC[C@H](NC(=O)c1cnc(C)s1)C(=O)N[C@@H](COC)C(=O)N[C@@H](Cc1ccccc1)C(=O)[C@@]1(C)CO1,inactive,66.1 nM (active),0.0833 µM (active),0.469 µM (active),0.469 µM (active),0.332 µM (active),0.235 µM (active),0.235 µM (active),–,–,282 nM (active),0.264 µM (active),0.0935 µM (active),0.0833 µM (active),316 nM (active)
CCCC(CCC)C(=O)O,inactive,inactive,inactive,inactive,–,–,inactive,inactive,inactive,6.17% and -13.6%,inactive,–,inactive,inactive,–
CN(Cc1cnc2nc(N)nc(N)c2n1)c1ccc(C(=O)N[C@@H](CCC(=O)O)C(=O)O)cc1,inactive,10.6 nM (active) and 37.2 nM (active),10.6 nM (active) and 46.8 nM (active),–,–,–,0.0662 µM (active),0.105 µM (active),1.05 µM (active),–,13 nM (active) and 316 nM (active),–,0.132 µM (active),0.0833 µM (active),18.4 nM (active) and 251 nM (active)
O=C1CCC(N2C(=O)c3ccccc3C2=O)C(=O)N1 (configuration not stated),inactive,inactive,inactive,–,inactive,–,–,inactive,–,13.3% and -15.2%,inactive,inactive,inactive,inactive,–
NCCOc1cc(C(=O)Nc2cc(OCCN)c3ccccc3n2)nc(C(=O)Nc2cc(OCCN)c3ccccc3n2)c1,inactive,1.3 µM (active) and 1.66 µM (active),2.59 µM (active) and 3.72 µM (active),–,–,inactive,–,–,–,–,–,–,–,–,–
CC1(C)[C@H](C(=O)O)N2C(=O)C[C@H]2S1(=O)=O,inactive,inactive,inactive,8.33 µM (active),–,–,–,inactive,inactive,9.85%,inactive,inactive,inactive,inactive,–
CCCOc1ccc2nc(NC(=O)OC)[nH]c2c1,inactive,263 nM (active),184 nM (active) and 332 nM (active),–,–,–,0.0418 µM (active),–,0.0148 µM (active),–,355 nM (active),0.0418 µM (active),–,0.0209 µM (active),251 nM (active)
O=NN(CCCl)C(=O)NC1CCCCC1,inactive,inactive,inactive,–,inactive,inactive,inactive,inactive,inactive,15.5% and -13.1%,inactive,inactive,inactive,–,–
Nc1nc2c(ncn2COCCO)c(=O)[nH]1,inactive,inactive,inactive,inactive,–,–,inactive,inactive,–,1.46% and 4.77%,inactive,inactive,–,–,–
O=C(Cc1ccc(-c2ccc(OCCN3CCOCC3)cc2)cn1)NCc1ccccc1,inactive,231 nM (active) and 93.4 nM (active),206 nM (active) and 105 nM (active),–,–,–,0.0332 µM (active),0.0372 µM (active),0.0264 µM (active),–,178 nM (active),0.0372 µM (active),0.0264 µM (active),0.0296 µM (active),199 nM (active)
